From PubChem
p53ts 39C kill = p53ts cell cytotoxicity, nonpermissive temperature; H1299-p53A138V viability at 39C, ATP luminescence, 24 h; 130,000 tested, 1.5% active; Potency, µM (series often up to 46.1 µM), usual class: cytotoxic; AID 902; further: nearly all actives have a fitted effect of over 55% in size
ALOX12 inhib = 12-hLO (ALOX12) enzyme inhibition; Potency, µM (series often up to 57.1 µM), most hits filed as inhibitors; 150,000 tested, 0.12% active; P18054; purified 12-hLO, xylenol orange hydroperoxide absorbance; AID 1452; further: nearly all actives have a fitted effect of over 55% in size
Target sequence (P18054 whole entry, looked up): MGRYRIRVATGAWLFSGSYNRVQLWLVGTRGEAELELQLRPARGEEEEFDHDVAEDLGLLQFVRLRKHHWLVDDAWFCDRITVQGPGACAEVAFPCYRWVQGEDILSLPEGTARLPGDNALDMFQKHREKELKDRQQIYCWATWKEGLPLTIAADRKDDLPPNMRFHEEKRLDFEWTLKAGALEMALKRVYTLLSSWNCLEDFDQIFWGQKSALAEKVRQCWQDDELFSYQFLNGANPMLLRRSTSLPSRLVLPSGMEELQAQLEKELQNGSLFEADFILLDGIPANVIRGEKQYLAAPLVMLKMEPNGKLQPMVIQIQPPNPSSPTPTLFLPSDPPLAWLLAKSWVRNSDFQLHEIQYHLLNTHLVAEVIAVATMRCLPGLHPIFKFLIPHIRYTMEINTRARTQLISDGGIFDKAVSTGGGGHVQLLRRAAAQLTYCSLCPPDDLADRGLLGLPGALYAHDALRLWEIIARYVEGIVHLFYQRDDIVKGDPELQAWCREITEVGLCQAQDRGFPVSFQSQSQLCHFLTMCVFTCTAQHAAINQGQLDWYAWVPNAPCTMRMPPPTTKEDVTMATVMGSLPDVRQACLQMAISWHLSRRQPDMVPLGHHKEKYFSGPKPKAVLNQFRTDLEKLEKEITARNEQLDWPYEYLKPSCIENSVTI
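Hydroperoxide output read as Fe(III)-xylenol orange absorbance, 573-to-405 nm ratio, after 30 min reaction with 40 uM arachidonic acid. Enzyme: 150 nM purified human 12hLO, 15 min compound preincubation; 25 mM Hepes pH 7.0, room temperature.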
p53ts 32C tox = cytotoxicity in p53ts cells at permissive temperature; H1299-p53A138V at 32C, ATP luminescence viability, 24 h; 130,000 tested, 0.93% active; Potency, µM (series often up to 46.1 µM), actives largely listed as cytotoxic; further: nearly all actives have a fitted effect of over 55% in size
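H1299-p53 A138V cells (temperature-sensitive p53) exposed 24 h to up to 46 uM compound at 32C, where p53 is wild-type in conformation. Viability read as ATP luminescence and normalised to DMSO and 100 uM tamoxifen. AC50 fitted with the Hill equation.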
HPGD inh = HPGD (human) dehydrogenase inhibition | purified HPGD, NADH fluorescence kinetic, PGE2 substrate | Potency, µM, most hits filed as inhibitors | 150,000 tested, 4.3% active; active means well fitted inhibition curve with a large enough effect, not every such curve was filed as active; inconclusive means small, poorly fitted or top-dose-only effect, or another doubt; inactive means no such curve, though single readings can be large or run the other way
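20 nM HPGD preincubated 15 min at room temperature with compound in 50 mM Tris-HCl pH 8, 0.01% Tween 20. Started with 1 mM NAD+ and 30 uM prostaglandin E2; NADH fluorescence (360/450 nm) read 5 times over 30-s intervals, last minus first.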
A number is an active result; i = inactive; ? = inconclusive; nt = not tested or not shown; ! = repeats disagree; [ ] = remark or other dose. Shown are actives, neighbours in structure and some others; about 4.4% of the full set was active somewhere. Unless noted, the call rests on the fitted dose curve; in most records, active means well fitted curve in the direction sought with a large enough effect; inconclusive means small, poorly fitted or top-dose-only effect, or another doubt; inactive means no such curve, though single readings can be large; an effect the other way counts as inactive or inconclusive.

SMILES | p53ts 39C kill | ALOX12 inhib | p53ts 32C tox | HPGD inh
COc1cccc(NC(=O)COc2ccccc2C(N)=O)c1 | 10µM | i | 16µM | i
CC(C(=O)N1CCCCC1)n1sc2ccccc2c1=O (stereo not drawn) | i | i | i | 3.5µM
N#Cc1c(-c2ccccc2)nc(SCC(=O)Nc2ccccc2)[nH]c1=O | nt | i | nt | i
COC(=O)c1cc(NC(=O)c2ccc(Cn3cc(Cl)cn3)o2)cc(C(=O)OC)c1 | ? | i | i | 1.3µM
c1ccc(Cc2nnc3sc(-c4ccccn4)nn23)cc1 | i | i | i | ?
CCOC(=O)c1c(NC(=O)Cc2cccs2)sc(C(=O)N2CCCCC2)c1C | i | i | i | 7.08µM
C=CCn1c(SCC(=O)NCc2ccco2)nnc1-c1ccc2ccccc2n1 | i | i | i | 16µM
c1ccc(Cc2nnc3sc(-c4ccncc4)nn23)cc1 | i | i | i | 11µM
COc1ccccc1-c1cc(C(F)(F)F)nc(S(=O)(=O)CCCC(=O)Nc2cc(C)on2)n1 | ? | i | ? | ?
Cc1ccc(C(=O)N2CCC(C(N)=O)CC2)cc1C | i | i | i | i
Cc1c(C(=O)N2CCCC2)sc(NC(=O)c2ccccc2)c1C#N | i | i | i | ?
C=C/C(=C\C)C[C@@H](CC(=O)N[C@@H](CCC(=O)O)CC(=O)O)NC(=O)[C@@H]1CNCC[C@H]1NC(=O)C[C@@H](NC(=O)C[C@H](Cc1ccccc1)NC(=O)[C@@H]1CCCC[C@H]1N)C(C)C | nt | i | nt | i
CCCCNc1ccc(S(N)(=O)=O)cc1[N+](=O)[O-] | nt | i | nt | i
Cc1sc(NC(=O)C2CCCO2)c(C#N)c1C (stereo not drawn) | i | i | i | i
Cc1cc(Cl)ccc1OCCCC(=O)N1CCCCC1 | nt | i | nt | 6.31µM
COc1cccc(-c2oc3ccc(C)cc3c(=O)c2O)c1 | 10µM | nt | ? | nt
C[C@@H](NC(=O)/C(C#N)=C/c1ccc(O)c(O)c1)c1ccccc1 | ? | ? | i | i
CSc1ncc(C(=O)Nc2ccccc2C(=O)c2ccccc2)c(C)n1 | nt | nt | i | nt
Cc1cc(C)n(CC(=O)Nc2ccc(F)c(F)c2)c(=O)c1C#N | i | nt | i | nt
COc1ccc(/C=C(\C#N)C(N)=O)cc1OC | i[9.22 µM] | i[11.4 µM] | i[9.22 µM] | i
CCC(Oc1ccccc1F)C(=O)Nc1cc(-c2ccccc2)no1 (stereo not drawn) | i | nt | i | nt
CC(C)OC(=O)[C@@H]1CC[C@H](C)[C@@H](CCC[C@@H]2C[C@@H](O)C[C@H](CC#N)O2)O1 | nt | nt | nt | i
N[C@@H](Cc1cc(I)c(Oc2ccc(O)c(I)c2)c(I)c1)C(=O)O | nt | ? | nt | 28µM!
Cc1ccc(-n2nc(C)c3c2OC(N)=C(C#N)C3c2ccoc2)cc1 (stereo not drawn) | i | ? | i | i
COc1ccc(C(=O)/C=C/c2cc(OC)c(O)c(OC)c2)c(F)c1 | nt | ? | nt | 14µM
SMILES | p53ts 39C kill | ALOX12 inhib | p53ts 32C tox | HPGD inh
O=C(CSc1ccccn1)Nc1ccccc1F | i | i | i | 18µM
CCC(Cc1ccccc1)NC(=O)CSc1ccsc1[N+](=O)[O-] (stereo not drawn) | nt | i | nt | i
O=C1c2ccccc2C(=O)N1CSc1nnnn1-c1ccccc1 | i | i | i | i
c1coc(-c2nn3c(Cn4nnc5ccccc54)nnc3s2)c1 | i | i | i | 10µM
COc1ccc(C(=O)NC(=S)Nc2ccc(N3CCOCC3)c(Cl)c2)cc1[N+](=O)[O-] | nt | ? | nt | 8.9µM
O=C(CC1(O)C(=O)N(CCc2ccccc2)c2ccc(Br)cc21)c1ccccc1O (stereo not drawn) | 20µM | nt | i | nt
COc1ccc(-c2nc(C)c(CCNC(=O)C(=O)Nc3ccccc3F)s2)cc1 | ? | nt | i | nt
O=C(Nc1ccc(NC(=O)C2CCCCC2)cn1)c1ccco1 | 5µM | i | 4µM | nt
Cc1c(C(=O)N2CCCCC2)sc(NC(=O)C2CC2)c1C#N | i | i | i | 14.1µM
O=C(NCCc1csc2nc(-c3cccc(F)c3)nn12)c1ccc(Br)o1 | ? | nt | i | nt
COC(=O)C1=C(C(=O)OC)N2C=CC=CC2(C)C(C(=O)OC)=C1C(=O)OC (stereo not drawn) | nt | i | nt | 35µM
CCc1nnc(NS(=O)(=O)c2ccc(NC(=S)NC(=O)/C=C/c3ccc(C(C)C)cc3)cc2)s1 | nt | 16µM | nt | 25µM
O=C(O)c1ccccc1NS(=O)(=O)c1ccc(F)c(Cl)c1 | i | i | i | i
CCOC(=O)c1cnc2c(ccc3ccccc32)c1Nc1ccc(OC)cc1OC | i | nt | i | nt
CCCC(=O)c1ccc(N2CCOCC2)c(F)c1 | i | i | i | i
CN(C)c1ccnc2sc3c(SCc4ccc(Cl)cc4)ncnc3c12 | nt | i | nt | 16µM
O=C(NC(NNc1ccc([N+](=O)[O-])cc1)(C(F)(F)F)C(F)(F)F)c1ccccc1Cl | nt | ? | nt | 14.1µM
S=C(NCc1ccccc1)NCc1ccc2c(c1)OCO2 | nt | i | nt | 16µM
O=C(Nc1ccc(NC(=O)c2ccco2)nc1)c1ccccn1 | 13µM | i | 13µM | i
Cc1ccc(/C=C/c2onc(C)c2S(=O)(=O)N2CCC(C(=O)NCC(C)c3ccccc3)CC2)cc1 (stereo not drawn) | ? | nt | i | nt
COc1cc2c(cc1OC)C(COc1ccccc1OC)N(C(=O)c1ccc(S(=O)(=O)N3CCCC3)cc1)CC2 (stereo not drawn) | i | nt | i | nt
Brc1ccc(/C=N/Nc2ncnc3c2cnn3Cc2ccccc2)cc1 | nt | i | nt | ?
CCNC(=O)/C(=C/c1ccco1)NC(=O)/C=C/c1ccccc1 | nt | ? | nt | 18µM
CCOc1ccc2nc3sc(C(=O)N4CCN(C)CC4)c(N)c3cc2c1 | i | i | i | 14µM
CC1CC(C)(C)Nc2ccc(OC(=O)c3ccco3)cc21 (stereo not drawn) | 10µM | i | 16µM | i
SMILES | p53ts 39C kill | ALOX12 inhib | p53ts 32C tox | HPGD inh
CN(C)C(=O)c1ccc(Oc2ccc(C(=O)N(C)C)cc2)cc1 | i | i | i | 16µM
O=C(c1cccc(COc2cccc3ccccc23)c1)N1CCCC1 | i | i | i | 20µM
Cc1ccc(OCCCC(=O)Nc2ccccc2C(F)(F)F)cc1 | nt | i | nt | i
COc1ccc(/C=C(\C#N)C(N)=O)c(OC)c1 | i[9.22 µM] | i[11.4 µM] | i[9.22 µM] | i
COc1cccc(CNC(=O)CSc2ncc(S(=O)(=O)c3ccc(Br)cc3)c(=O)[nH]2)c1 | i | nt | i | nt
O=C(c1ccc2c3c(cccc13)CC2)N1CCOCC1 | i | i | i | 11.2µM
COc1cccc(C(=O)Nc2ccccc2C(=O)OCc2cc(=O)n3c(C)csc3n2)c1 | i | nt | i | nt
O=C1C2C3C=CC(C4CC34)C2C(=O)N1/N=C/c1cccs1 (stereo not drawn) | nt | i | nt | 4.5µM
CCc1cc(C(=O)Nc2c(C)nn(Cc3ccc(C)cc3)c2C)no1 | i | nt | i | nt
Cc1ccc2nc(Cl)c3cc(C(=O)N(C)C4CCCCC4)sc3c2c1 | i | nt | i | nt
O=C(CSc1nnc(-c2ccccc2F)o1)Nc1ccccc1Cl | 12.6µM | nt | ? | nt
Cc1c(N=C2NC(=O)/C(=C/c3cccc([N+](=O)[O-])c3)S2)c(=O)n(-c2ccccc2)n1C | nt | i | nt | 2.5µM
CC(C)c1ccc(-c2nnn(CCC(=O)O)n2)cc1 | ? | i | 10µM | i
Cn1cccc1CC(=O)N/N=C/C=C/c1ccco1 | nt | i | nt | 15.8µM
Cn1c(Cc2ccccc2)n[nH]c1=S | nt | i | nt | i
COc1ccc(C(=O)Nc2cc(-c3nn4c(C)nnc4s3)ccc2C)cc1 | i | i | i | ?
Cc1ccc(C)c(Cn2c(=O)n(Cc3ccco3)c(=O)c3oc4ccccc4c32)c1 | i | nt | i | nt
c1ccc(CN=C2NN=C(c3cc4ccccc4o3)CS2)cc1 | nt | i | nt | 16µM
